Where a name gives a salt, the structure may show the parent alone. ± gives the standard deviation of the averaged measurements.
Legend:
Experiment in all cases: growth (OD600 after 10 h); higher = more growth (less inhibition)
[1] = test system: E. coli TESEC Alr+ wild-type control; settings: compound 0.1 mM; raw OD600 reference: median of DMSO wells 0.241, cell-free background 0.041
Method: (§1)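 TESEC Mtb Alr E. coli, or the Alr+ wild-type control, in 384-well plates with Prestwick library compounds at 0.1 mM and 1% DMSO, across arabinose induction levels of 1E3 to 1E7 nM. Growth is read as OD600 after 10 h at 37 °C in triplicate biological replicates.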

E. coli TESEC Mtb Alr [2] = settings: compound 0.1 mM
Method: as §1

E. coli TESEC Mtb Asd = settings: compound 0.1 mM
Method: (§2)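 TESEC E. coli strains in which the native enzyme is deleted and replaced by arabinose-inducible Mtb Asd, DapB, CysH or TrpD, each grown in its selective medium. Strains were screened against the Prestwick library at 0.1 mM and 1% DMSO in 384-well format at low and high arabinose induction. Growth is read as OD600 after 10 h in triplicate.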

E. coli TESEC Mtb DapB = settings: compound 0.1 mM
Method: as §2

[3] = test system: E. coli TESEC Alr+ wild-type control; settings: compound 0.1 mM; raw OD600 reference: median of DMSO wells 0.49, cell-free background 0.052
Method: (§3)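 TESEC Mtb Alr E. coli (ΔaraC ΔtolC ΔentC Δalr ΔdadX, arabinose-inducible Mtb Alr) or the Alr+ wild-type control strain, grown in defined M9-fructose medium without D-alanine in 96-well plates with Prestwick library compounds at 0.1 mM and 1% DMSO. Low Alr induction is 0.1 µM arabinose and high induction is 10 mM arabinose.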

E. coli TESEC Mtb Alr [4] = settings: compound 0.1 mM; remark: listed apart in the source
Method: as §3

[5] = arabinose 1000 nM, raw OD600 reference: median of DMSO wells 0.294, cell-free background 0.041
[6] = arabinose 10000 nM, raw OD600 reference: median of DMSO wells 0.264, cell-free background 0.041
[7] = arabinose 100000 nM, raw OD600 reference: median of DMSO wells 0.201, cell-free background 0.041
[8] = arabinose 1000000 nM, raw OD600 reference: median of DMSO wells 0.193, cell-free background 0.041
[9] = arabinose 10000000 nM, raw OD600 reference: median of DMSO wells 0.146, cell-free background 0.041
[10] = arabinose induction (level): High, raw OD600 reference: median of DMSO wells 0.331, cell-free background 0.041
[11] = arabinose induction (level): Low, raw OD600 reference: median of DMSO wells 0.417, cell-free background 0.041
[12] = arabinose induction (level): High, raw OD600 reference: median of DMSO wells […], cell-free background 0.041
[13] = arabinose induction (level): Low, raw OD600 reference: median of DMSO wells 0.227, cell-free background 0.041
[14] = arabinose 100 nM, raw OD600 reference: median of DMSO wells 0.413, cell-free background 0.052
[15] = arabinose 10000000 nM, raw OD600 reference: median of DMSO wells […], cell-free background 0.052

Structure (SMILES) | growth [1] | growth (E. coli TESEC Mtb Alr [2]; [5]) | growth (E. coli TESEC Mtb Alr [2]; [6]) | growth (E. coli TESEC Mtb Alr [2]; [7]) | growth (E. coli TESEC Mtb Alr [2]; [8]) | growth (E. coli TESEC Mtb Alr [2]; [9]) | growth (E. coli TESEC Mtb Asd; [10]) | growth (E. coli TESEC Mtb Asd; [11]) | growth (E. coli TESEC Mtb DapB; [12]) | growth (E. coli TESEC Mtb DapB; [13]) | growth [3] | growth (E. coli TESEC Mtb Alr [4]; [14]) | growth (E. coli TESEC Mtb Alr [4]; [15])
COc1ccc(C(=O)CC(=O)c2ccc(C(C)(C)C)cc2)cc1 [Avobenzone] | 0.116 ± 0.017 | 0.188 ± 0.026 | 0.197 ± 0.016 | 0.176 ± 0.02 | 0.107 ± 0.033 | 0.109 ± 0.0074 | 0.277 ± 0.068 | 0.27 ± 0.0061 | 0.202 ± 0.072 | 0.239 ± 0.055 | 0.533 ± 0.076 | 0.247 ± 0.058 | 0.267 ± 0.0055
CC1(C)S[C@@H]2[C@H](NC(=O)Cc3ccccc3)C(=O)N2[C@H]1C(=O)O [Benzylpenicillin sodium] | 0.237 ± 0.005 | 0.2824 ± 0.00081 | 0.282 ± 0.0074 | 0.172 ± 0.011 | 0.227 ± 0.017 | 0.132 ± 0.0078 | 0.331 ± 0.1 | 0.385 ± 0.06 | 0.204 ± 0.013 | 0.229 ± 0.017 | 0.533 ± 0.11 | 0.434 ± 0.0042 | 0.363 ± 0.0066
c1cnc(N2CCN(Cc3ccc4c(c3)OCO4)CC2)nc1 [Piribedil hydrochloride] | 0.2234 ± 0.0017 | 0.273 ± 0.0036 | 0.256 ± 0.0059 | 0.179 ± 0.01 | 0.166 ± 0.0044 | 0.14 ± 0.0043 | 0.218 ± 0.013 | 0.399 ± 0.027 | 0.178 ± 0.01 | 0.202 ± 0.013 | 0.512 ± 0.077 | 0.398 ± 0.014 | 0.366 ± 0.01
CC(C)Oc1ccc2c(=O)c(-c3ccccc3)coc2c1 [Ipriflavone] | 0.196 ± 0.0047 | 0.25 ± 0.018 | 0.231 ± 0.0093 | 0.186 ± 0.015 | 0.117 ± 0.02 | 0.138 ± 0.0016 | 0.345 ± 0.098 | 0.4 ± 0.021 | 0.191 ± 0.018 | 0.211 ± 0.039 | 0.464 ± 0.025 | 0.402 ± 0.014 | 0.285 ± 0.012
NC[C@H]1CC[C@H](C(=O)O)CC1 [Tranexamic acid] | 0.254 ± 0.0017 | 0.293 ± 0.0074 | 0.282 ± 0.0046 | 0.215 ± 0.031 | 0.186 ± 0.002 | 0.141 ± 0.0029 | 0.381 ± 0.056 | 0.446 ± 0.026 | 0.188 ± 0.011 | 0.214 ± 0.018 | 0.456 ± 0.04 | 0.411 ± 0.0076 | 0.349 ± 0.0049
NC12CC3CC(CC(C3)C1)C2 [Adamantamine fumarate] | 0.253 ± 0.0038 | 0.299 ± 0.0054 | 0.271 ± 0.005 | 0.248 ± 0.034 | 0.209 ± 0.014 | 0.145 ± 0.0061 | 0.353 ± 0.052 | 0.457 ± 0.0081 | 0.2 ± 0.0046 | 0.214 ± 0.0073 | 0.469 ± 0.056 | 0.407 ± 0.0076 | 0.368 ± 0.026
COc1ccccc1OCCNCC(O)COc1cccc2[nH]c3ccccc3c12 (stereo unspecified) [Carvedilol] | 0.0443 ± 0.0033 | 0.0415 ± 0.00062 | 0.046 ± 0.0023 | 0.0419 ± 0.00047 | 0.04137 ± 0.0004 | 0.0456 ± 0.0015 | 0.0533 ± 0.004 | 0.0496 ± 0.0017 | 0.0942 ± 0.026 | 0.06 ± 0.004 | 0.167 ± 0.11 | 0.4106 ± 0.0016 | 0.0825 ± 0.025
Cc1ccc2c(c1)c1c3n2CCNC3CCC1 (stereo unspecified) [Pirlindole mesylate] | 0.215 ± 0.0049 | 0.252 ± 0.0064 | 0.262 ± 0.0058 | 0.182 ± 0.022 | 0.148 ± 0.003 | 0.165 ± 0.011 | 0.177 ± 0.0082 | 0.259 ± 0.028 | 0.18 ± 0.0019 | 0.201 ± 0.024 | 0.485 ± 0.052 | 0.397 ± 0.0065 | 0.351 ± 0.011
CC(C)(C)NCC(O)c1ccc(O)c(CO)c1 (stereo unspecified) [Salbutamol] | 0.241 ± 0.0029 | 0.285 ± 0.015 | 0.271 ± 0.0082 | 0.192 ± 0.0026 | 0.183 ± 0.0057 | 0.137 ± 0.0049 | 0.318 ± 0.067 | 0.436 ± 0.032 | 0.215 ± 0.015 | 0.233 ± 0.028 | 0.528 ± 0.092 | 0.43 ± 0.0098 | 0.383 ± 0.017
CC(CN(C)C)CN1c2ccccc2CCc2ccccc21 (stereo unspecified) [Trimipramine maleate salt] | 0.167 ± 0.0021 | 0.204 ± 0.012 | 0.3 ± 0.0057 | 0.184 ± 0.013 | 0.15 ± 0.0042 | 0.156 ± 0.0021 | 0.141 ± 0.019 | 0.267 ± 0.046 | 0.195 ± 0.035 | 0.219 ± 0.027 | 0.4285 ± 0.0016 | 0.395 ± 0.0065 | 0.337 ± 0.0056
CCOC(=O)OC(C)OC(=O)[C@@H]1N2C(=O)[C@@H](NC(=O)[C@H](N)c3ccccc3)[C@H]2SC1(C)C (stereo partly specified) [Bacampicillin hydrochloride] | 0.239 ± 0.011 | 0.305 ± 0.011 | 0.269 ± 0.0047 | 0.356 ± 0.0077 | 0.17 ± 0.0089 | 0.198 ± 0.006 | 0.237 ± 0.13 | 0.325 ± 0.034 | 0.185 ± 0.016 | 0.188 ± 0.0087 | 0.611 ± 0.013 | 0.41 ± 0.0064 | 0.338 ± 0.017
O=C1CCC(N2C(=O)c3ccccc3C2=O)C(=O)N1 (stereo unspecified) [Thalidomide] | 0.248 ± 0.0061 | 0.283 ± 0.0041 | 0.269 ± 0.014 | 0.204 ± 0.012 | 0.192 ± 0.0034 | 0.135 ± 0.0057 | 0.392 ± 0.098 | 0.461 ± 0.035 | 0.189 ± 0.016 | 0.24 ± 0.052 | 0.513 ± 0.072 | 0.424 ± 0.0084 | 0.346 ± 0.0072
Cc1onc(-c2ccccc2Cl)c1C(=O)N[C@@H]1C(=O)N2[C@@H]1SC(C)(C)[C@@H]2C(=O)O [Cloxacillin sodium salt] | 0.2567 ± 0.0017 | 0.288 ± 0.018 | 0.267 ± 0.005 | 0.217 ± 0.025 | 0.183 ± 0.0023 | 0.144 ± 0.0071 | 0.32 ± 0.051 | 0.41 ± 0.046 | 0.162 ± 0.01 | 0.208 ± 0.015 | 0.514 ± 0.11 | 0.417 ± 0.0066 | 0.344 ± 0.014
COC(=O)Nc1nc2ccc(SC(C)C)cc2[nH]1 [Methiazole] | 0.244 ± 0.0029 | 0.278 ± 0.0056 | 0.271 ± 0.0072 | 0.195 ± 0.013 | 0.219 ± 0.0056 | 0.151 ± 0.0024 | 0.365 ± 0.093 | 0.33 ± 0.048 | 0.204 ± 0.019 | 0.235 ± 0.035 | 0.523 ± 0.037 | 0.427 ± 0.0091 | 0.37 ± 0.025
Nc1ccn([C@@H]2O[C@H](CO)[C@@H](O)C2(F)F)c(=O)n1 [Gemcitabine] | 0.1523 ± 0.0014 | 0.208 ± 0.012 | 0.193 ± 0.029 | 0.126 ± 0.012 | 0.116 ± 0.0036 | 0.164 ± 0.003 | 0.137 ± 0.0051 | 0.133 ± 0.0042 | 0.157 ± 0.0053 | 0.177 ± 0.035 | 0.51 ± 0.05 | 0.321 ± 0.018 | 0.217 ± 0.0091
CC(C(=O)O)c1ccc2c(c1)[nH]c1ccc(Cl)cc12 (stereo unspecified) [Carprofen] | 0.0924 ± 0.0058 | 0.116 ± 0.006 | 0.107 ± 0.0066 | 0.1024 ± 0.001 | 0.0781 ± 0.0038 | 0.111 ± 0.0039 | 0.171 ± 0.015 | 0.168 ± 0.044 | 0.201 ± 0.0073 | 0.215 ± 0.011 | 0.594 ± 0.029 | 0.409 ± 0.0018 | 0.149 ± 0.025
CS(=O)(=O)c1ccc(C2=C(c3ccccc3)C(=O)OC2)cc1 [Rofecoxib] | 0.182 ± 0.012 | 0.2483 ± 0.0006 | 0.242 ± 0.019 | 0.184 ± 0.037 | 0.151 ± 0.008 | 0.144 ± 0.011 | 0.336 ± 0.1 | 0.362 ± 0.097 | 0.205 ± 0.0062 | 0.213 ± 0.009 | 0.455 ± 0.041 | 0.409 ± 0.015 | 0.302 ± 0.041

Source: the supplement of paper PMC9262897, “Low-cost anti-mycobacterial drug discovery using engineered E. coli” (Nature Communications, 2022)
